Hits are enriched below; roughly 2.9% of the tested compounds scored in any of these assays.
FAS-TE inh: inhibitors of human fatty acid synthase thioesterase domain; P49327; recombinant FAS-TE, OMFH fluorogenic substrate, fluorescence endpoint; inhibition, % at 15 µM; 360,000 tested, 0.67% active;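 active = compounds whose normalised, plate-corrected inhibition of enzyme fluorescence in the single-dose primary screen is 50% or more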;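 note: 0% = DMSO with enzyme and 100% = substrate without enzyme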
SMARCA2 act: activators of SMARCA2 function. MG213 cells, MMTV-luciferase reporter, dexamethasone, overnight. activation, % at 9.1 µM. 370,000 tested, 1% active. AID 652017; in the data active = activation above about 7.8%;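 note: 0% = vehicle wells and 100% = reference activator wells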
GAA850 FXN act: activators of GAA850 frataxin (FXN) promoter | HEK293 lucGAA850 FXN promoter luciferase reporter, 24 h; percent of 10 µM SAHA response | activation, % at 6 µM | 360,000 tested, 0.56% active | AID 540364;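 active = activation above the average of all compounds screened plus 3 SD, cutoff fixed separately per campaign, cut at about 7.5% in these data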;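 note: 0% = DMSO wells and 100% = 10 µM SAHA wells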
KLK7 zymogen act: activators of human kallikrein-7 zymogen; P49862; purified proKLK7, EDANS-DABCYL substrate fluorescence; 100% is mature enzyme control, 0% vehicle; activation, % at 7 µM; 370,000 tested, 0.9% active;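 active = activation above the mean of all tested compounds plus 3 SD, computed per campaign excluding outliers beyond control limits, cut at about 13% in these data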
Target sequence (P49862 whole entry, looked up): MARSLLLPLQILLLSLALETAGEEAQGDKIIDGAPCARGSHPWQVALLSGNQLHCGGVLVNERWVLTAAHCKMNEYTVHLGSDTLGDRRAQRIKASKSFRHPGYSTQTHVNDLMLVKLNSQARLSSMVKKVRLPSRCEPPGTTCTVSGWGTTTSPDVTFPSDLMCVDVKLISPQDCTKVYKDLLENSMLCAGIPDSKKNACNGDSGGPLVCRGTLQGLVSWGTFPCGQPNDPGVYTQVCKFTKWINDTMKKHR
proKLK7 act conf: confirmation of human kallikrein-7 zymogen activators; AID 686949; purified proKLK7, EDANS-DABCYL substrate fluorescence; scaled: vehicle 0, mature enzyme 100; activation, % at 7 µM; 3,200 tested, 68% active; shares compounds with KLK7 zymogen act;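 active = activation, as change over the incubation, above the mean of all tested compounds plus 3 SD, cut at about 13% in these data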
EDANS-DABCYL int: fluorescence interference counter-screen for KLK7 activators | shares compounds with KLK7 zymogen act | activation, % at 7 µM | EDANS-DABCYL substrate fluorescence interference, no enzyme, 4 h; solvent 0%, active enzyme control 100% | 3,200 tested, 80% active;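 active = activation above the all-compound mean plus 3 SD, ignoring values outside control-based bounds, cut at about 4.8% in these data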;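 note: value is the 4 h activation minus the activation read at time zero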
K7 EDANS ctr: counter-screen for kallikrein-7 activators: EDANS-DABCYL interference, dose response; shares compounds with KLK7 zymogen act; EDANS-DABCYL peptide fluorescence interference, no enzyme; EC50, µM; 250 tested, 20% active; AID 720493;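 active = compounds that raise the fluorescence signal in this interference counterscreen, with EC50 at or below 10 µM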;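 note: intact quenched peptide substrate alone read at 355 nm excitation and 520 nm emission; signal is fluorescence gain from T0 to T4 after four hours at room temperature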
An asterisk follows results filed as active; . = no result shown.

SMILES	FAS-TE inh	SMARCA2 act	GAA850 FXN act	KLK7 zymogen act	proKLK7 act conf	EDANS-DABCYL int	others
CSc1ccc(C(=O)C2CCCN(C(=O)c3cccc(N4CCOCC4)c3)C2)cc1 (centres undefined)	-5	-2	0	1	.	.
C=CCOC(=O)C1=C(C)NC(SCC(=O)NC(=O)OCC)=C(C#N)C1c1cccnc1 (centres undefined)	-9	4	0	20*	27*	17*	K7 EDANS ctr=4.4*
O=C1c2cc3ccccc3c(-c3ccccc3)c2C(=O)N1c1ccccn1	7	6	0	-2	.	.
N#Cc1c(N)n(CCCN2CCOCC2)c2nc3ccccc3nc12	-6	-1	2	47*	68*	79*
COc1ccc2c(c1)cc1n2CCN=C1NCCO	-6	-2	-2	17*	20*	27*
COc1ccc(NC(=O)COC(=O)CCc2cc(OC)c(OC)c(OC)c2)c([N+](=O)[O-])c1	14	0	-3	0	.	.
C[C@@H]1C[C@H]2[C@@H]3C[C@H](F)C4=CC(=O)C=C[C@]4(C)[C@@]3(F)[C@@H](O)C[C@]2(C)[C@@]1(O)C(=O)COC(=O)C(C)(C)C	18	-3	2	0	.	.
CNc1cc(C)c(C#N)c2nc3ccccc3n12	2	4	1	33*	93*	77*
CCCc1nnc2c(N(C)S(=O)(=O)c3ccccc3)nc3ccccc3n12	-12	-4	3	0	.	.
Cc1ccc(S(=O)(=O)N(C)c2ccc(OCC(=O)OCc3c(C)noc3C)cc2)cc1	12	0	3	-1	.	.
COCCN1C=C(C(=O)OC)C(c2ccccc2Cl)C(C(=O)OC)=C1	-1	-1	0	42*	-31	-12
Cc1cc(C)[n+](-c2ccc(C(C)C)cc2)c2[nH]c(=O)[nH]c(=O)c12	2	-2	-1	27*	61*	65*
CC[C@]12c3[nH]c4cc(-c5ccco5)ccc4c3CCN1C(=O)[C@@H](CC(=O)NCc1ccc(OC)c(OC)c1)C[C@@H]2C(=O)N1CCN(C(=O)c2ccco2)CC1	-1	0	-5	122*	63*	74*
COC(=O)c1ccc2c(C)c(C(C)(C)O)[nH]c2c1	-4	2	2	28*	67*	63*
CN1C(=O)c2cc(NC(=O)c3cccc(F)c3)ccc2OC[C@@H]2O[C@H](CC(=O)NCc3ccccc3)CC[C@H]21	.	-4	.	0	.	.
O=C(O)c1cc2c(cn1)[nH]c1ccccc12	-3	-2	0	-10	.	.
C=CCN(c1ccccc1)S(=O)(=O)c1ccc(Cl)c(C(=O)OCC(=O)c2[nH]c(C)c(C(C)=O)c2C)c1	26	-1	2	1	.	.
CC[C@]12c3[nH]c4cc(-c5ccco5)ccc4c3CCN1C(=O)[C@@H](CC(=O)NCCCOC)C[C@@H]2C(=O)N1CCN(C(=O)c2ccco2)CC1	-8	-2	0	137*	103*	124*
CCc1nnc(N/N=C/c2ccc(O)c(OC)c2)n1N	-4	1	-1	0	.	.
O=C(Nc1ccccc1[N+](=O)[O-])c1cc2ccccc2nc1Cl	-4	2	2	0	.	.
COc1ccc(OC)c(CN2CCN(Cc3cc(=O)oc4cc(O)ccc34)CC2)c1	-4	7	0	59*	76*	75*
COc1ccccc1NC(=O)c1cc2c(s1)-c1ccccc1S(=O)(=O)C2	4	-2	-2	15*	-19	-31
Cn1c(N)nc2nc(CCc3ccccc3)c(=O)[nH]c2c1=O	1	-3	1	13*	34*	30*
CSc1ccc(/C=C/C(=O)OCC(=O)NC2CCS(=O)(=O)C2)cc1 (centres undefined)	-5	-2	2	23*	20*	16*	K7 EDANS ctr=>69
COc1ccc(OC)c(/C=N/NC(=O)C(=O)N2CCCCCC2)c1	-4	-2	1	51*	48*	45*
SMILES	FAS-TE inh	SMARCA2 act	GAA850 FXN act	KLK7 zymogen act	proKLK7 act conf	EDANS-DABCYL int	others
Cc1ccc(C)c(N(CC(=O)Nc2ccc(-c3nc4ccc(C)cc4s3)cc2)S(C)(=O)=O)c1	11	-2	6	20*	-8	-20
O=[N+]([O-])c1ccc2c(c1N1CCCCC1)=NC1(CCCCC1)[N+]=2[O-]	10	-1	1	0	.	.
Cc1cc(Nc2cccc(Cl)c2)nc(-c2ccccc2O)n1	34	-3	2	265*	77*	105*
CCCCc1cc(=O)oc2cc(C)cc(OCC(=O)N3CCC(C(=O)O)CC3)c12	-1	2	1	17*	25*	18*	K7 EDANS ctr=>70
O=C1CC(c2ccc3c(c2)OCCO3)Oc2ccc([N+](=O)[O-])cc21 (centres undefined)	13	-3	-9	-1	.	.
NC(=O)c1cc2ccc(O)cc2oc1=NCc1ccccc1	-21	1	-2	69*	117*	125*
CCOC(=O)C(Cc1ccccc1)NC(=O)Cn1nnc(-c2ccccc2)n1 (centres undefined)	5	-3	1	0	.	.
COc1ccc2ccccc2c1/C=N/NC(=O)c1nnn(-c2nonc2N)c1C(C)C	26	-1	-1	40*	-4	-3
O=c1c2cc([N+](=O)[O-])ccc2sn1-c1ccccc1	18	0	-1	0	.	.
O=C1C2C(c3ccccc3)=NN(c3ccccc3)C2C(=O)N1c1ccccc1 (centres undefined)	15	-2	1	14*	13*	18*
CCCCOc1ccc(C(=O)N/C(=C/c2cccc([N+](=O)[O-])c2)C(=O)O)cc1	38	0	0	0	.	.
O=Cc1cn(-c2ccccc2)nc1-c1cc2c(ccc3ccccc32)oc1=O	-3	1	7	-7	.	.
Cc1n[nH]c(=S)c2nn(-c3ccccc3F)c(C)c12	-9	1	2	0	.	.
CCN(CC)S(=O)(=O)c1ccc(N2CCOCC2)c(NC(=O)c2ccc3c(c2)OCCO3)c1	9	5	0	0	.	.
COc1ccc(CCNC(=O)COc2ccc(S(=O)(=O)N3CCOCC3)cc2C)cc1	1	1	2	1	.	.
CN1CCN(Cc2c(O)ccc3cc(-c4ccccn4)c(=O)oc23)CC1	-4	-4	2	67*	77*	69*
COc1ccc2cc3cc(C(=O)NCCC(C)C)oc3nc2c1	4	2	-2	-15	.	.
CCOC(=O)c1sc2nc(Cc3ccc(Cl)cc3)[nH]c(=S)c2c1C	4	-2	-1	0	.	.
CN(CC(=O)Nc1ccc(F)c(F)c1F)C(=O)CC1CCCCC1	3	-3	1	0	.	.
CCOC(=O)/C(=N/Nc1ccc(Br)cc1)N1CC(C)OC(C)C1 (centres undefined)	7	-2	0	1	.	.
COc1ccccc1-c1coc2c(CN3CCN(C)CC3)c(O)ccc2c1=O	-9	-2	2	80*	73*	73*
O=C1C=C(c2ccc3c(c2)OCO3)C[C@@H](c2ccc3c(c2)OCO3)C1	2	0	3	0	.	.
Cn1c(-c2cc3ccc(OC(=O)C(C)(C)C)cc3oc2=O)nc2ccccc21	6	0	7	34*	62*	60*
CC(=O)c1ccc(-c2ccc(C(=O)NC3CC(C)(C)NC(C)(C)C3)o2)cc1	-5	-1	2	34*	18*	24*
